An excerpt weighted towards active compounds, which were near 1.6% of everything screened.
DYRK1A inh = Dyrk1A (rat) kinase inhibition; inhibition, % at 12.5 µM; AID 504441; 310,000 compounds, 0.43% hits; ADP-Glo luminescence, NFATc1 peptide; in the data active means inhibition above about 50%
B2AR ag = activates human beta-2 adrenergic receptor causing internalization. P07550. 340,000 compounds, 0.43% hits. AID 504454. response, % (test concentration not listed). Am2.2-beta2AR cells, FAP receptor internalization, flow cytometry;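 active means response above a set limit, near 3 SD of response in nonfluorescent compounds, cut at about 42% in these data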
dFosB act-1 = enhances mouse delta FosB homodimer DNA binding; activation, % at 25 µM; 340,000 compounds, 0.99% hits; AID 493131; purified delta FosB, TAMRA-CDK5 oligo fluorescence polarization; percent of positive-control signal above neutral wells;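 active means mean activation above about 17%, with every replicate also reaching it, limit read from the data, passing the limit was not always enough; inconclusive means only one of the two conditions met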
Target sequence (P13346 whole entry, looked up): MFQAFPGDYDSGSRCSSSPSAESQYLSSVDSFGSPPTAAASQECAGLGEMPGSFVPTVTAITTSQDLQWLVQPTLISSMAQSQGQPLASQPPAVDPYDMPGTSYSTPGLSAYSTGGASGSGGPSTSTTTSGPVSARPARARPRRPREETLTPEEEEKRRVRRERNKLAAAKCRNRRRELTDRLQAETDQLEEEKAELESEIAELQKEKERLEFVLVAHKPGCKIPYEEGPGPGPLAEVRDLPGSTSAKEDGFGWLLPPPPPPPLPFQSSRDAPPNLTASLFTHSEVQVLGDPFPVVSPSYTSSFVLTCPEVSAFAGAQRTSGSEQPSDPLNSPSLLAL
A1 inh = inhibitors of the anti-apoptotic protein A1, read as caspase activation. MEF A1-2A-BIM cells, Caspase-Glo 3/7 luminescence, 3 h; percent of clofoctol response, vehicle zero. caspase activation, % (concentration not given with the values). 330,000 compounds, 0.066% hits;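 active means over half of replicate activation scores above 10%, or exactly half above 10 with the replicate mean above 10; inconclusive means replicate mean below 10 yet half the replicates above 10; inactive means over half of replicates below 10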
dFosB act-2 = activators of mouse delta FosB homodimer DNA binding | shares compounds with dFosB act-1 | purified delta FosB, TAMRA-CDK5 oligo fluorescence polarization; normalised: neutral wells 0, positive control 100 | activation, % at 24.9 µM | 2,400 tested, under 10 active;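 active means highest replicate activation at or above 34% and every replicate reaching that threshold; inconclusive means meets only one of the two criteria; inactive means meets neither criterion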;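 further: higher polarization means more probe DNA bound by delta FosB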
A number is an active result; n = inactive; u = inconclusive; x = no result shown.

SMILES | DYRK1A inh | B2AR ag | dFosB act-1 | A1 inh | dFosB act-2
CCc1nc2c(nnn2Cc2ccc(F)cc2)c(=O)[nH]1 | n | n | n | n | x
Cc1ccc(NC(=O)CSc2nnnn2-c2ccc3c(c2)OCO3)cc1C | n | n | 40 | n | n
O=C(C[C@H]1C/C=C\C[C@H](Cc2ccc(F)cc2)C(=O)O[C@@H](c2ccccc2)CNC1=O)N[C@@H](CO)Cc1ccccc1 | n | n | n | n | x
O=C(NCc1ccccn1)c1ccc(CNS(=O)(=O)c2cccc(Cl)c2)cc1 | n | n | n | n | x
COc1ccc(NC(=O)C2CCCN(S(=O)(=O)c3ccc4[nH]c(=O)ccc4c3)C2)cc1OC (stereo not drawn) | n | n | n | n | x
Cc1ccc(C(=O)NCC(=O)Nc2ccc(C)c(S(=O)(=O)Nc3ccc(Cl)cc3)c2)s1 | n | n | 36 | n | n
COc1ccc2[nH]c3c(=O)n(CCCC(=O)NC4CCC(C)CC4)c(=S)[nH]c3c2c1 (stereo not drawn) | n | n | 53 | n | n
COc1ccccc1CNC(=O)C(=O)NCC1OCCCN1S(=O)(=O)c1cccs1 (stereo not drawn) | n | n | n | n | x
COc1cccc(NC(=O)N2CCC(NC(=O)C(Cc3ccccc3F)NC(C)=O)CC2)c1 (stereo not drawn) | n | n | n | n | x
O=C(COc1ccc(Cl)cc1Cl)Nc1cccc(-c2ccc(N3CCOCC3)nn2)c1 | n | n | n | x | x
O=C(CCCCn1c(=O)c2ccccc2n(CC(=O)Nc2cccc(F)c2)c1=O)NCc1ccco1 | n | n | 24.4 | n | n
Nc1ccc(-c2nc3ccccc3o2)cc1 | n | n | n | n | x
COc1ccc2oc(=O)c(C(=O)Nc3ccccc3O)cc2c1 | n | n | n | n | x
Cc1ccc(-c2c(C(=O)N/N=C/c3ccc4c(c3)OCO4)nnn2-c2nonc2N)cc1 | x | n | 45 | n | n
CCn1ncc(Br)c1C(=O)Nc1cc(C)on1 | n | n | n | x | x
N#Cc1ccc(NC(=O)c2cc(-c3cccs3)on2)cc1 | n | n | 22 | n | n
CCC(C)NC(=O)Cn1c(=O)n(CCCC(=O)NCc2ccccc2Cl)c(=O)c2ccccc21 (stereo not drawn) | n | n | 19.8 | n | n
C[C@@]12C(=O)Nc3ccc(Br)cc3C(=O)N1[C@H]1c3cc(Br)ccc3OC[C@@H]1[C@@H]2c1ccccc1 | n | n | 38 | n | n
COc1ccccc1-n1c(SC)nc2c(sc(=S)n2-c2ccccc2)c1=O | n | n | 24 | x | n
C#CCN(Cc1ccco1)C(=O)c1ccc(OC2CCN(Cc3ccccn3)CC2)cc1 | n | n | n | n | x
Cc1cccc(OCC(=O)N/N=C\C=C\c2ccc3c(c2)OCO3)c1C | n | n | 38 | n | n
NS(=O)(=O)c1ccc(Sc2ccc3c(c2)CCC3)nc1 | n | n | n | n | x
Cc1ccc(-c2nnc3n2N=C(c2ccc(Br)cc2)CS3)cc1 | n | n | n | n | x
COc1cccc(NC(=O)Cn2c(=O)n(CCCC(=O)NCc3ccco3)c(=O)c3ccccc32)c1 | x | n | n | x | x
COc1ccc(CNCC(O)(c2ccc(Cl)cc2)c2ccc(Cl)cc2)cc1 | n | n | 21 | n | n
SMILES | DYRK1A inh | B2AR ag | dFosB act-1 | A1 inh | dFosB act-2
CCN(CC)S(=O)(=O)c1cccc(C(=O)Nc2nc3cc4c(cc3s2)OCCO4)c1 | n | n | 23.3 | n | n
O=C(CSc1ccc(-c2ccc(-n3cccn3)cc2)nn1)Nc1ccccc1F | n | n | 24.8 | n | n
COc1cc2c(-c3ccc(O)cc3)nc3c(c(C)nn3-c3ccccc3)c2cc1OC | n | n | 27 | n | n
CC(=O)Nc1ccc(/C=C/c2nc(-c3ccccc3O)n[nH]2)cc1 | n | n | 24 | n | n
CNS(=O)(=O)c1cn(CC(=O)NCc2ccc(N(C)C)cc2)cc1S(=O)(=O)NC | x | n | n | n | x
CC(=O)c1ccc(N(C(=O)CS(=O)CC(=O)Nc2ccc(F)cc2)C(C(=O)NC2CCCCC2)c2cccs2)cc1 (stereo not drawn) | n | n | 20 | n | n
Cc1cc(=O)oc2c(C)c(OC(C)C(=O)NCc3ccccn3)ccc12 (stereo not drawn) | n | n | n | n | x
C=C(NC(=O)C(=C)NC(=O)c1csc(C2=NC3c4csc(n4)C4NC(=O)c5csc(n5)C([C@@](C)(O)C(C)O)NC(=O)C5CSC(=N5)/C(=C\C)NC(=O)C(C(C)O)NC(=O)c5csc(n5)[C@]3(CC2)NC(=O)C(C)NC(=O)C(=C)NC(=O)C(C)NC(=O)C(C(C)CC)NC2C=Cc3c(C(C)O)cc(nc3C2O)C(=O)OC4C)n1)C(N)=O (stereo partly drawn) | x | x | x | n | x
Cc1ccc(-n2ncc3c(NNC(=O)c4cccs4)ncnc32)cc1 | n | n | n | n | x
COc1ccc(C(=O)C(OC(=O)c2ccc(C)c(NC(C)=O)c2)c2ccccc2)cc1 (stereo not drawn) | n | n | n | n | x
Cc1ccc(C(=O)NCCNc2nc3cc(C)c(C)cc3cc2C)cc1 | n | n | 40.7 | n | n
O=C(COc1ccc(Cl)cc1Cl)Nc1ccc(-c2ccc(N3CCOCC3)nn2)cc1 | n | n | 42 | n | n
O=C1CCN(Cc2ccccc2)S(=O)(=O)c2c(F)cc(F)cc21 | n | n | n | n | x
CCCCCCCCCCCC1N=C(N)NC(CCCO)=C1C(=O)OC (stereo not drawn) | n | n | 42 | x | u
COc1ccccc1NC(=O)c1cc(S(=O)(=O)N2CCc3ccccc32)ccc1F | n | n | 30.2 | n | n
O=C(Cn1cnc2c(oc3nc4c(cc32)CCCC4)c1=O)Nc1cccc(Cl)c1 | x | n | 20 | n | n
Cc1ccc(-c2c(C(=O)N/N=C/c3cccc(Cl)c3)nnn2-c2nonc2N)cc1 | n | n | 47 | n | n
Cc1cc2nc(-c3ccc(SCC(=O)Nc4nccs4)nc3)[nH]c2cc1C | n | n | 58 | x | n
F[B-](F)(F)COCc1ccccc1Br | n | n | n | x | x
CC(C)(C)NC(=O)COC(=O)CCC(=O)c1cccs1 | x | n | n | n | x
Oc1ccc(/C=N/Nc2ccnc3cc(Cl)ccc23)c(O)c1 | n | n | u | n | x
Cc1ccc(CNC(=O)C2CCC(CNc3nc(=S)[nH]c4ccccc34)CC2)cc1 (stereo not drawn) | n | n | u | n | x
O=C(C[C@H]1C/C=C\CC[C@@H](Cc2ccc(F)cc2)C(=O)O[C@@H](c2ccccc2)CNC1=O)N[C@@H](CO)Cc1ccccc1 | n | n | 116 | n | n
O=C(CCc1ccccc1)Nc1nc2n(n1)C(c1ccccc1)CC(=O)N2 (stereo not drawn) | n | n | 27 | n | n
COc1ccc(-c2cc(=O)oc3c(C)c(OC(C)C(=O)NCc4ccccn4)ccc23)cc1 (stereo not drawn) | n | n | n | n | x
Cc1cc(Br)cc(C)c1OCC(=O)NNC(=O)CCC(=O)NCc1ccccc1 | n | n | 49 | n | n
Cc1ccc(SCc2c(C(=O)N/N=C/c3ccoc3)nnn2-c2nonc2N)cc1 | n | n | n | n | x
Cc1ccc(NC(=O)CN(C)C(=O)c2ccc(S(=O)(=O)N(C)c3ccccc3)cc2)cc1 | n | n | n | n | x
CN(C(=O)c1cccc(NC(=O)Cc2cccc(NC(=O)C3CCN(C(=O)C4CCC4)CC3)c2)c1)C1CC1 | n | n | n | x | x
